Screening results as filed in PubChem BioAssay.
Shown are actives, neighbours in structure and some others; about 6.9% of the full set was active somewhere.
JMJD2A Tudor inh: qHTS Assay for Inhibitors of JMJD2A-Tudor Domain. hit rate 4.4% among 390,000. Lysine-specific demethylase 4A (Homo sapiens), O75164. AID 504339, 2011. AlphaScreen JMJD2A-Tudor / H3K4me3 peptide binding. Potency, µM (series often up to 114 µM), without a hit: at the highest dose activity change, negative = inhibition, actives largely listed as inhibitors; further: on the % scale 0 is the no-effect control and ±100 the full control effect; nearly all actives have a fitted effect of over 50% in size
L3MBTL1 inh: qHTS Assay for the Inhibitors of L3MBTL1; Lethal(3)malignant brain tumor-like protein 1 (Homo sapiens), Q9Y468; hit rate 0.66% among 230,000; AlphaScreen L3MBTL1–H3K9me1 peptide binding; Potency, µM (titrated, usually from 57.1 µM), inactives show at the top dose activity, negative = inhibition, actives largely listed as inhibitors; further: on the % scale 0 is the no-effect control and ±100 the full control effect; nearly all actives have a fitted effect of over 60% in size
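L3MBTL1 (50 nM) pre-complexed 30 min with biotinylated H3(1-15)K9me1 peptide (75 nM), then compounds added for 30 min at room temperature; AlphaScreen streptavidin donor/nickel chelate acceptor beads (10 ug/mL final) read after 30 min dark incubation.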
VDR inh: Inhibitors of the vitamin D receptor (VDR): qHTS; Vitamin D3 receptor (Homo sapiens), P11473; VDR-SRC2-3 peptide fluorescence polarization, 2 h; Potency, µM, for inactives: max response, negative = inhibition, usual class: inhibitors; hit rate 0.93% among 400,000; AID 504847, 2011; further: on the % scale 0 is the no-effect control and ±100 the full control effect
Target sequence (P11473 whole entry, looked up): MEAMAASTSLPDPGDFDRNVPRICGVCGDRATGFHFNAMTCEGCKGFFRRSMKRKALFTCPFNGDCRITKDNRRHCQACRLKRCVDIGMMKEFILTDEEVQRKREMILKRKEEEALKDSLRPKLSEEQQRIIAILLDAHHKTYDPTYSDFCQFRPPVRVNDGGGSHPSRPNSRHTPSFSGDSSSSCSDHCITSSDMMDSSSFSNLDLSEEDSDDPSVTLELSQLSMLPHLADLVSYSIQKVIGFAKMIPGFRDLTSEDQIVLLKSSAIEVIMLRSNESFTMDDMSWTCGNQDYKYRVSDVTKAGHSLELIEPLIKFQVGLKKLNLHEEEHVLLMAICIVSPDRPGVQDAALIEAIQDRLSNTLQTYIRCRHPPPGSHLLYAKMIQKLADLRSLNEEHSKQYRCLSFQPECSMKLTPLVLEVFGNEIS
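Measured by FP: displacement of SRC2-3 coactivator peptide from VDR by library compounds, following a two-hour ambient incubation.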
BAZ2B inh: qHTS Assay for Inhibitors of BAZ2B. hit rate 4.4% among 360,000. Bromodomain adjacent to zinc finger domain protein 2B (Homo sapiens), Q9UIF8. AlphaScreen BAZ2B-H3K14Ac peptide displacement. Potency, µM (doses to about 114 µM), for the others: at the top dose activity change, negative = inhibition, actives largely listed as inhibitors; further: on the % scale 0 is the no-effect control and ±100 the full control effect; nearly all actives have a fitted effect of over 60% in size
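BAZ2B (50 nM) with biotin-H3(5-23)K14Ac peptide (50 nM) in PBS pH 7.4, 0.01% Tween-20, preformed 30 min, then compound 30 min at room temperature; top concentration 110uM. AlphaScreen streptavidin donor/nickel chelate acceptor beads (10 ug/mL final), 20 min dark, signal read.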
HP1b chromo inh: HTS for Inhibitors of HP1-beta Chromodomain Interactions with Methylated Histone Tails. Chromobox protein homolog 1 (Homo sapiens), P83916. AlphaScreen HP1-beta / biotin-H3K9me3 peptide binding. Potency, µM (series often up to 114 µM), for inactives: top-dose activity change, negative = inhibition, actives largely listed as inhibitors. hit rate 0.56% among 390,000; further: nearly all actives have a fitted effect of over 70% in size
Target sequence (P83916 whole entry, looked up): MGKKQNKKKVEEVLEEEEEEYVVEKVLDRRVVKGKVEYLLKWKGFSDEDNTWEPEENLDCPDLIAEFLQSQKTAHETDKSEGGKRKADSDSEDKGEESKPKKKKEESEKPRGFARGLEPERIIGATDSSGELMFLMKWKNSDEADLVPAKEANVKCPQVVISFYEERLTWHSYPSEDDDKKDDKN
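HP1-beta protein (50 nM final) preincubated 30 min at room temperature with biotinylated H3(1-18)K9me3 peptide (50 nM) in PBS pH 7.4, 0.01% Tween-20, then compound added for 30 min. AlphaScreen streptavidin donor/nickel chelate acceptor beads (10 ug/mL final), 30 min dark, luminescence read.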
PLK1 PBD block: qHTS for Inhibitors of PLK1-PDB (polo-like kinase 1 - polo-box domain): Primary Screen | Serine/threonine-protein kinase PLK1 (Homo sapiens), P53350 | Plk1 PBD binding of FITC phosphopeptide, fluorescence polarization | Potency, µM, for the others: max response, negative = inhibition, hits mostly inhibitors | hit rate 2.8% among 360,000 | AID 720504, 2013; further: series mostly up to about 57 µM; on the % scale 0 is the no-effect control and ±100 the full control effect; nearly all actives have a fitted effect of over 65% in size
Numbers without * were called inactive; ! = not confirmed by another sample; [ ] = dose if it differs, or a comment. The call rests on the fitted dose curve; in most records, active means well fitted curve in the direction sought with a large enough effect; inconclusive means small, poorly fitted or top-dose-only effect, or another doubt; inactive means no such curve, though single readings can be large; an effect the other way counts as inactive or inconclusive. Potency means the concentration at half of the fitted maximal effect.

For Cc1nn(C)c2ncc(C(=O)c3ccccc3O)cc12 the results were JMJD2A Tudor inh -12.4%, VDR inh -4.2%, BAZ2B inh 2.5%, HP1b chromo inh -1.1% and PLK1 PBD block -6.7%.
Screening Cc1oc2ncn(CC(C)C)c(=O)c2c1C(=O)N(CCN(C)C)Cc1ccccc1 returned JMJD2A Tudor inh -4.2%, VDR inh 16.9%, BAZ2B inh 10.1%[57.1 µM] and HP1b chromo inh 25.6%.
Screening Cc1ccc(-n2cc(CN(C)Cc3nccn3C)c(-c3ccc(F)cc3)n2)cc1 returned JMJD2A Tudor inh 44.7µM*, L3MBTL1 inh -9.0%, VDR inh -9.2%, BAZ2B inh 20µM*, HP1b chromo inh inconclusive and PLK1 PBD block inconclusive.
For O=S(=O)(c1ccc(Cl)cc1)N(CCCN1CCOCC1)Cc1cccs1 the results were JMJD2A Tudor inh 8.91µM*, VDR inh 1.7%, BAZ2B inh 50.1µM*, HP1b chromo inh 14.8% and PLK1 PBD block -6.0%.
`CCCCN(C)CC(O)Cn1cc(/C=C/C(=O)c2ccc(C)cc2)c2ccccc21` (stereo not drawn) gave JMJD2A Tudor inh 50.1µM*, VDR inh -0.1%, BAZ2B inh inconclusive, HP1b chromo inh -0.2% and PLK1 PBD block -3.3%.
`COc1ccc2c(CNCc3cccs3)c(C(=O)O)n(Cc3cccc(F)c3)c2c1` gave JMJD2A Tudor inh -28.6%, VDR inh 2.5%, BAZ2B inh -23.4% and HP1b chromo inh 5.5%.
Screening COc1ccc(CC(=O)Nc2nnc3n2CCS3)cc1 returned JMJD2A Tudor inh 56.2µM*, VDR inh 8.9%, BAZ2B inh inconclusive and HP1b chromo inh 16.5%[57 µM].
Screening Cc1cccc(C)c1OCC(=O)Nc1ncn[nH]1 returned JMJD2A Tudor inh inconclusive, VDR inh -12.8%, BAZ2B inh 50.1µM*, HP1b chromo inh 28.6% and PLK1 PBD block -1.9%.
For COc1ccc(NC(=O)C(=O)NCC(c2cccnc2)N2CCc3ccccc32)cc1OC (stereo not drawn) the results were JMJD2A Tudor inh -4.6%, VDR inh -2.1%, BAZ2B inh -1.6% and HP1b chromo inh 27.2%.
For CC1CCN(CCOCCOc2ccccc2Br)CC1 the results were JMJD2A Tudor inh 2.51µM*, L3MBTL1 inh 7.3%[11.4 µM], VDR inh -8.5%, BAZ2B inh 56.2µM*, HP1b chromo inh inconclusive and PLK1 PBD block -4.9%.
`O=C(Nc1cnc2ccccc2c1)N1CCCCC1` gave JMJD2A Tudor inh -9.0%, L3MBTL1 inh -0.2%, VDR inh 2.2%, BAZ2B inh 3.2%, HP1b chromo inh 21.7% and PLK1 PBD block -12.8%.
`COc1ccccc1OCC(=O)NCc1ccco1` gave JMJD2A Tudor inh 1.5%, L3MBTL1 inh -4.2%, VDR inh 4.2%, BAZ2B inh -14.1%, HP1b chromo inh 28.2% and PLK1 PBD block -8.6%.
Screening O=C(Nc1cccc(O)c1)c1ccccc1 returned JMJD2A Tudor inh 5.8%, L3MBTL1 inh 1.2%, VDR inh 12.1%, BAZ2B inh -4.3%, HP1b chromo inh 28.4% and PLK1 PBD block -5.5%.
For Cc1ccc(NC(=O)Cn2c(-c3ccc4c(c3)OCO4)cn(-c3ccccc3)c2=O)cc1 the results were JMJD2A Tudor inh inconclusive, VDR inh 2.3%, BAZ2B inh inconclusive and HP1b chromo inh inconclusive.
`C=CCN1C(c2ccc(Br)cc2)=CS/C1=C(/C#N)c1nnc(N2CCOCC2)n1-c1ccccc1` gave JMJD2A Tudor inh inconclusive, L3MBTL1 inh -13.8%, VDR inh -5.5%, BAZ2B inh inconclusive, HP1b chromo inh inconclusive and PLK1 PBD block -12.7%.
`COc1ccc(C(=O)COC(=O)C2CCC(=O)N2)cc1` (stereo not drawn) gave JMJD2A Tudor inh -12.7%, VDR inh 6.8%, BAZ2B inh -9.8%, HP1b chromo inh 5.4% and PLK1 PBD block -4.3%.
CCc1oc2ccccc2c1C(=O)c1cc(Br)c(O)c(Br)c1 was read as JMJD2A Tudor inh -32.4%, L3MBTL1 inh -8.5%, VDR inh 50.1µM*!, BAZ2B inh inconclusive, HP1b chromo inh 0.0% and PLK1 PBD block 8.44µM*.
Cc1ccc2c(c1)cc(CN(Cc1ccco1)C(=O)N1CCOCC1)c1nnnn12 was read as JMJD2A Tudor inh -22.8%, L3MBTL1 inh -4.2%, VDR inh -10.6%, BAZ2B inh -13.4%, HP1b chromo inh 29.2% and PLK1 PBD block 4.7%.
`CC1CCCCN1CC(=O)Nc1ccc2c(c1)OC(F)(F)O2` (stereo not drawn) gave JMJD2A Tudor inh 1.4%, L3MBTL1 inh 12.1%, VDR inh 9.9%, BAZ2B inh -2.5%, HP1b chromo inh 26.5% and PLK1 PBD block -9.7%.
N#Cc1ccc(CSc2nc3c(c(=O)[nH]2)CCC3)cc1 was read as JMJD2A Tudor inh -11.9%, VDR inh 5.9%, BAZ2B inh 2.5% and HP1b chromo inh 41.5%.
COc1ccc(NC(=O)CSc2nnc(Cc3cccn3C)n2-c2ccc(OC)cc2)cc1 was read as JMJD2A Tudor inh -19.7%, L3MBTL1 inh -11.9%, VDR inh 8.4%, BAZ2B inh 50.1µM*, HP1b chromo inh 18.3% and PLK1 PBD block -3.7%.
Screening N#CC1=C(S)N(c2ccccc2)C2(CCCCC2)NC1=O returned JMJD2A Tudor inh -12.5%, L3MBTL1 inh -0.6%, VDR inh 35.5µM*, BAZ2B inh inconclusive, HP1b chromo inh 31.3% and PLK1 PBD block -1.6%.
Screening CN1CCC(N(C)CC(=O)Nc2ccc3c(c2)OC(F)(F)O3)CC1 returned JMJD2A Tudor inh 2µM*, L3MBTL1 inh -17.8%, VDR inh 8.9%, BAZ2B inh 44.7µM*, HP1b chromo inh inconclusive and PLK1 PBD block -1.2%.
CC12CCC(C(=O)NCc3ccccn3)(OC1=O)C2(C)C (stereo not drawn) was read as JMJD2A Tudor inh inconclusive, VDR inh -14.5%, BAZ2B inh 79.4µM*, HP1b chromo inh 19.4% and PLK1 PBD block -0.9%.
Screening O=C(c1ccc(F)cc1)N1CCN(Cc2ccccc2Br)CC1 returned JMJD2A Tudor inh 25.1µM*, L3MBTL1 inh 5.7%, VDR inh -10.7%, BAZ2B inh inconclusive, HP1b chromo inh inconclusive and PLK1 PBD block -1.5%.
CCC(NC(=O)OCc1ccccc1)C(=O)Oc1ccc2ccc(=O)oc2c1 (stereo not drawn) was read as JMJD2A Tudor inh inconclusive, VDR inh inconclusive, BAZ2B inh -0.1%, HP1b chromo inh 0.3% and PLK1 PBD block 29.9µM*.
